Reference: PubChem BioAssay (NCI)
This is part of a sample that, as a whole, favours compounds with a hit. Of some 79,000 tested, about 15% had one in any assay. Values without a mark were called inactive. The source made the active and inactive calls. No stated cut-off is given here; in the data, active means growth inhibition above about 70%; inactive means the rest.

Experiments:
[1] = NCI Yeast Anticancer Drug Screen. Data for the rad50 strain (AID 155);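 further: 0% = growth of vehicle-only cultures of the same strain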; conditions: S. cerevisiae rad50 strain growth inhibition, hits give high values
How it was run: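 Relative growth inhibition (compound vs vehicle) was measured in yeast with a defined repair-gene alteration.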

[2] = NCI Yeast Anticancer Drug Screen. Data for the mec2-1 strain (AID 157); conditions: S. cerevisiae mec2-1 strain, hits give high values
How it was run: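 Using mec2-1 yeast: add compound, measure growth, express inhibition versus vehicle-treated cultures.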

[3] = NCI Yeast Anticancer Drug Screen. Data for the sgs1 mgt1 strain (AID 161);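 further: 0% = growth of cultures given vehicle only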; conditions: S. cerevisiae sgs1 mgt1 strain, hits give high values
How it was run: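 Yeast cells carrying a defined DNA-repair defect were exposed to test compounds. Growth inhibition was measured relative to vehicle-treated controls.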

[4] = NCI Yeast Anticancer Drug Screen. Data for the cln2 rad14 strain (AID 165);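 further: 0% = growth equal to vehicle treated cultures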; conditions: S. cerevisiae cln2 rad14 strain, hits give high values
How it was run: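 Yeast strain cln2 rad14, bearing defects in cell cycle control and DNA repair, serves as the test system; values reflect growth inhibition compared with vehicle.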

[5] = NCI Yeast Anticancer Drug Screen. Data for the bub3 strain (AID 167); conditions: S. cerevisiae bub3 mutant strain, hits give high values
How it was run: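 Screening used yeast with an engineered genetic alteration affecting cell cycle control. Compound-exposed cultures were compared with vehicle cultures, and reduced growth was taken as inhibition.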

[6] = NCI Yeast Anticancer Drug Screen. Data for the mlh1 rad18 strain (AID 175); conditions: S. cerevisiae mlh1 rad18 strain growth inhibition, hits give high values
How it was run: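 Steps: expose repair-defective yeast to compound; measure growth; express inhibition against vehicle-treated controls.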

[7] = at 5.0 µM (retest, dose inferred, filed as 0.5)
[8] = at 50.0 µM (retest, dose inferred, filed as 5.0)

| SMILES | growth inhibition [1, 7] [%] | growth inhibition [1, 8] | growth inhibition ([1]; at 50.0 µM) | growth inhibition [2, 7] | growth inhibition [2, 8] | growth inhibition ([2]; at 50.0 µM) | growth inhibition [3, 7] | growth inhibition [3, 8] | growth inhibition ([3]; at 50.0 µM) | growth inhibition [4, 7] [%] | growth inhibition [4, 8] | growth inhibition ([4]; at 50.0 µM) | growth inhibition [5, 7] [%] | growth inhibition [5, 8] | growth inhibition ([5]; at 50.0 µM) | growth inhibition [6, 7] | growth inhibition [6, 8] | growth inhibition ([6]; at 50.0 µM) |
| --- | --- | --- | --- | --- | --- | --- | --- | --- | --- | --- | --- | --- | --- | --- | --- | --- | --- | --- |
| COc1cc(C=Nc2ccc(Cl)cc2)ccc1OC(=O)c1ccccc1 | 6 | -8% | 18% | -6% | -5% | -37% | -2% | -1% | -3.8% | 26 | 21% | 7.55% | 27 | 30% | -6.5% | 3% | -18% | 11.1% |
| CCCCCCCCCCCC(=O)C(=O)c1ccc(O)cc1O | 52 | 88% (active) | 93.8% (active) | 87% (active) | 93% (active) | 97.3% (active) | 91% (active) | 92% (active) | 96.4% (active) | 25 | 84% (active) | 95.5% (active) | 45 | 90% (active) | 95.8% (active) | 87% (active) | 92% (active) | 96.7% (active) |
| Cc1ccc(C2=CC(=O)/C(=C\C(=O)c3ccc(Cl)cc3)O2)cc1 | 31 | 31% | 74.9% (active) | 28% | 28% | 55.5% | 17% | 17% | 71.2% (active) | 38 | 38% | 57% | 22 | 22% | 49.5% | 37% | 37% | 58% |
| O=C1C2=C(C(=O)c3cnccc31)C1C=CC2CC1 (stereo not given) | 21 | 71% (active) | 49.1% | 17% | 69% | 31.2% | 25% | 78% (active) | 10.2% | 16 | 40% | 15.8% | 27 | 88% (active) | 59.9% | 40% | 94% (active) | 90.8% (active) |
| CC1=C(C(=O)OCCc2ccc([N+](=O)[O-])cc2)C(c2ccccc2[N+](=O)[O-])C(C(=O)OC(C)C)=C(C)N1 (stereo not given) | 12 | 93% (active) | 69.6% | 13% | 94% (active) | 74.3% (active) | 1% | 87% (active) | 75.7% (active) | 0 | 80% (active) | 68.4% | 4 | 89% (active) | 74.6% (active) | 10% | 94% (active) | 68% |
